From PubChem
PLAP act: PLAP enzyme activators, biochemical, luminescence, HTS; Alkaline phosphatase, placental type (Homo sapiens), P05187; purified PLAP enzyme, luminescent substrate read-out; hits give high values; activation fold at 20 µM; actives 1.2% (n = 96,000); AID 696, 2007; in the data active = activation fold above about 2
Target sequence (P05187 whole entry, looked up): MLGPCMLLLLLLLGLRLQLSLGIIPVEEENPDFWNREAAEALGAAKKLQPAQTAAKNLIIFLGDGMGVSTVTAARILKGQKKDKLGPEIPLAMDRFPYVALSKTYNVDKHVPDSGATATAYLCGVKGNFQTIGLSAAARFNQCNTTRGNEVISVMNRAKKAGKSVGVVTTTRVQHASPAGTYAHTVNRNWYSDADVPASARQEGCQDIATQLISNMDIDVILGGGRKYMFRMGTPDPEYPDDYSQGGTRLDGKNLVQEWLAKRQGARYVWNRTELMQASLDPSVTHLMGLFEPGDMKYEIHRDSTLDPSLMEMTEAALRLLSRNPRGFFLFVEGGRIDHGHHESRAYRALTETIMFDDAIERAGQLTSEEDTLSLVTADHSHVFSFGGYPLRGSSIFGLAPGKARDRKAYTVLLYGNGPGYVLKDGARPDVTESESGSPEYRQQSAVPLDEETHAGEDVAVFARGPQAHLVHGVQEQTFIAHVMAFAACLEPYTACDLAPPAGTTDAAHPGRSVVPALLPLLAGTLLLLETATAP
CYP2C9 inhib: blockers of cytochrome P450 2C9 activity – biochemical, luminescence, ADME assay, primary screen; inhibition, % at 5 µM; P11712; CYP2C9 Supersomes, luciferin-H conversion; actives 20% (n = 96,000); AID 777, 2007;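 active = blocking of liver enzyme CYP2C9 beyond about 50% at 5 µM, limit read from the data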
CYP2C9 act: human CYP2C9 activators, primary screen, biochemical, luminescence | Cytochrome P450 2C9 (Homo sapiens), P11712 | activation factor at 5 µM | actives 1.4% (n = 96,000) | AID 1024, 2008 | recombinant CYP2C9, luciferin-H conversion; hits give high values; factor 1 = untreated enzyme, 0 = blocked;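 active = activation factor of 2 or more for CYP2C9 at a 5 µM dose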;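 also: 0 = sulfaphenazole-blocked wells and 1 = vehicle-only wells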
CYP2C19 activ: human CYP2C19 activators, primary screen, biochemical, luminescence; recombinant CYP2C19, luciferin-H EGE luminescence; hits give high values; 0 = fully inhibited enzyme, 1 = untreated enzyme; activation factor at 5 µM; 96,000 tested, under 10 active;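 active = activation factor of at least 2 at 5 µM in the primary screen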;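 also: 0 = wells with 2.5 mM tranylcypromine and 1 = vehicle-only wells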
CYP2C19 inhib: blockers of cytochrome P450 2C19 activity – biochemical, luminescence, ADME assay, primary screen. AID 778, 2007. inhibition, % at 5 µM. CYP2C19 Supersomes, luciferin-H EGE luminescence, 30 min. P33261. actives 21% (n = 96,000);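 active = CYP2C19 inhibition above a set limit at 5 µM in the primary screen, cut at about 50% in these data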;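 also: plate controls were negative control wells for no effect and 2.5 mM tranylcypromine positive control for full effect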
Numbers without * were called inactive. This is a sample that favours compounds with a hit; in the whole collection about 31% have one here.

SMILES | PLAP act | CYP2C9 inhib | CYP2C9 act | CYP2C19 activ | CYP2C19 inhib
C=C(C)COc1ccc(-c2nc(N)ncc2Oc2ccccc2OC)c(O)c1 | 1 | 29.6 | 0.7 | 0.8 | 24.2
CNC(=S)N(Cc1ccc2c(c1)OCO2)C1CC(=O)N(c2ccc(F)cc2)C1=O (stereo not drawn) | 0.9 | 75.5* | 0.2 | 0.1 | 91.5*
CCCCOc1cc(=O)[nH]c(=O)[nH]1 | 0.8 | -14.1 | 1.1 | 1.2 | -17.3
Cc1nnc(SCC(=O)N2c3ccccc3CC2C)s1 (stereo not drawn) | 0.9 | 14.5 | 0.9 | 0.3 | 69.4*
Cc1ccc2nc3ccc(N4CCCCCCC4)nn3c(=O)c2c1 | 1 | 70.0* | 0.3 | 0.4 | 64.0*
C/C(Cn1nnc([N+](=O)[O-])n1)=N\NC(=O)c1cccc(Cl)c1 | 1 | 6.5 | 0.9 | 0.9 | 5.6
COc1ccc(CCN(CC(=O)NC2CCCC2)C(=O)CCC(=O)Nc2cc(C)on2)cc1OC | 1.4 | 29.9 | 0.7 | 0.9 | 6.2
C=CCn1c(SCC(=O)Nc2cc(C)ccc2C)nnc1-c1cnccn1 | 1.1 | 3.1 | 1 | 0.2 | 83.2*
COc1ccc(Nc2nc(-c3sc(NC(C)=O)nc3C)cs2)cc1 | 1.6 | 81.1* | 0.2 | 0.2 | 82.2*
CCCCCOc1ccc(Cl)cc1CN1CCOCC1 | 1.6 | 54.2* | 0.5 | 0.1 | 90.5*
O=S(=O)(c1cccs1)N1CCc2ccccc21 | 1 | -130.7 | 2.3* | 0.5 | 50.6*
CCOC(=O)c1c(NC(=O)CSc2nnc(CNC(=O)c3ccco3)n2C)sc2c1CCC2 | 1.4 | 70.5* | 0.3 | 1 | 1.9
Cc1ccc(-c2cc(C(F)F)n3ncc(C(=O)Nc4c(C)nn(Cc5ccccc5Cl)c4C)c3n2)cc1 | 1.2 | 88.9* | 0.1 | 0.8 | 16.9
Cc1ccc2[nH]cc(C(=O)CN3CCOCC3)c2c1 | 0.9 | 8.5 | 0.9 | 0.8 | 17.1
CCn1c(SCC(=O)c2cc(C)n(-c3ccc(C(=O)OC)cc3)c2C)nnc1-c1cccnc1 | 1.5 | 44.7 | 0.6 | 0.6 | 38.0
CCN(CC)C(=O)c1n[nH]c(=O)c2ccccc12 | 1 | -23.2 | 1.2 | 1.3 | -26.1
CCOC(=O)C1=NN(C(=O)Nc2cccc(C(F)(F)F)c2)C2C(=O)N(c3cccc(C(F)(F)F)c3)C(=O)C12 (stereo not drawn) | 1.4 | 44.8 | 0.6 | 0.6 | 35.2
CC(=O)c1cccc(NC(=O)C2CCN(S(=O)(=O)c3cccs3)CC2)c1 | 0.8 | 68.3* | 0.3 | 0.1 | 91.6*
O=C(NCc1ccc(N2CCCC2=O)cc1)c1cn(Cc2ccccc2)nn1 | 0.9 | 8.0 | 0.9 | 1 | 3.6
O=C1CCC(C(=O)OCc2ccccc2)N1 (stereo not drawn) | 0.7 | -1.0 | 1 | 1 | 2.4
CCn1c(SCC(=O)N2c3ccccc3Sc3ccccc32)nnc1-c1ccco1 | 1 | 83.2* | 0.2 | 0.1 | 89.1*
CCOC(=O)C1=NN(c2ccccc2)C(=O)/C1=C\c1ccc(N(C)C)cc1 | 1 | 19.0 | 0.8 | 1 | 2.8
Cc1ccc(C)c(Cn2nnc3c(=O)[nH]c(C4CCCN(C(=O)C5CCCCC5)C4)nc32)c1 (stereo not drawn) | 1.5 | 88.6* | 0.1 | 0.3 | 72.9*
CCn1c(COc2cccc(OC)c2)nnc1SCC(=O)Nc1cc(OC)ccc1OC | 1.7 | -13.2 | 1.1 | 0.5 | 46.8
Cc1ccccc1-n1ccnc1SCC(=O)O | 1 | 27.1 | 0.7 | 0.8 | 22.6
SMILES | PLAP act | CYP2C9 inhib | CYP2C9 act | CYP2C19 activ | CYP2C19 inhib
CCNC(=O)CSc1nnc(-c2ccccc2)n1-c1ccc(OCC)cc1 | 1.3 | 60.4* | 0.4 | 0.7 | 29.1
C/C(Cl)=C/Cn1c(NCCCn2ccnc2)nc2c1c(=O)[nH]c(=O)n2C | 0.9 | 89.6* | 0.1 | 0.5 | 52.5*
CCn1c(SCC(=O)NCc2ccccc2)nc2ccccc2c1=O | 0.9 | 27.0 | 0.7 | 0.6 | 44.2
O=C(CCS(=O)(=O)Cc1ccccc1)N1CCN(Cc2ccccc2)CC1 | 1 | 9.0 | 0.9 | 1.1 | -10.0
CCOC(=O)Cc1c(C)nc2c(-c3ccc(Cl)cc3)c(C)[nH]n2c1=O | 1.2 | 8.8 | 0.9 | 0.4 | 56.2*
COc1ccc(OC)c(C(c2nnnn2CCc2ccccc2)N2CCN(c3ccccc3)CC2)c1 (stereo not drawn) | 1.6 | 44.2 | 0.6 | 0.6 | 41.4
CC(C)(C)NC(=O)NC(=O)COc1ccccc1C#N | 1.3 | 44.4 | 0.6 | 0.5 | 50.7*
CC(=O)c1cccc(Nc2nc(=O)c3cccnc3s2)c1 | 0.8 | 78.2* | 0.2 | 0.3 | 74.1*
CC(=O)Nc1ccc(NC(=O)N2CCCCC2)cc1 | 1 | 8.8 | 0.9 | 1 | 3.0
S=c1[nH]nc(C2CCCCC2)n1/N=C/c1cccs1 | 1.1 | 10.9 | 0.9 | 0.8 | 20.4
CCSc1sccc1C1C(C#N)=C(N)N(c2cccnc2)C2=C1C(=O)CC(C)(C)C2 (stereo not drawn) | 1.4 | 59.9* | 0.4 | 0.3 | 73.6*
FC(F)(F)c1ccc(/C=N/N2CCN(Cc3cccc4ccccc34)CC2)cc1 | 1 | 3.6 | 1 | 1 | 0.2
N#CCCCSc1nnc(-c2ccc(Cl)cc2)n1-c1ccccc1 | 1 | 50.5* | 0.5 | 0.7 | 34.0
Cc1cc(C)c(O)c(-c2cc(C(=O)NCc3ccccc3)[nH]n2)c1 | 1.1 | 28.7 | 0.7 | 1 | 1.8
COc1ccc(C(=O)SC2=NCCS2)cc1OC | 0.9 | -109.1 | 2.1* | 0.8 | 24.7
CC1(C)NC(=O)N(CCOCCOc2cccc(Oc3ccccc3)c2)C1=O | 1.4 | 84.1* | 0.2 | 0 | 95.7*
CCOc1ccc2nc(SCC(=O)c3ccc(Cl)s3)sc2c1 | 0.8 | -77.2 | 1.8 | 0.8 | 22.5
COc1c(F)c(F)c(C(=O)Nc2cccc(Cl)c2N2CCOCC2)c(F)c1F | 1 | -14.1 | 1.1 | 1.1 | -12.3
O=C(CSc1nnc(-c2ccco2)n1CC1CCCO1)c1ccc(F)cc1 (stereo not drawn) | 1 | -8.9 | 1.1 | 0.6 | 38.6
O=C(OCc1nnc(-c2ccccc2)o1)C1CCN(S(=O)(=O)c2cccs2)CC1 | 0.8 | 79.0* | 0.2 | 0.6 | 38.3
c1coc(-c2nnc3sc(-c4cccs4)nn23)c1 | 1 | 45.3 | 0.5 | 0.4 | 63.7*
N#CCn1c(C2CCCCC2)nc2ccccc2c1=O | 0.9 | 65.1* | 0.3 | 0.3 | 70.2*
COc1ccc2c(c1)c1c(n2C(C)=O)C(OC(C)=O)=NCC1 | 0.9 | -3.6 | 1 | 1 | -2.0
COc1ccc(S(=O)(=O)N2CCCN(S(=O)(=O)c3ccc(OC)cc3C)CC2)c(C)c1 | 1 | -108.8 | 2.1* | 0.8 | 22.6
O=C(Nc1nccs1)c1cccc(S(=O)(=O)N2CCCCC2)c1 | 1.5 | 68.4* | 0.3 | 0.1 | 93.9*
CCCc1cc(=O)[nH]c(Nc2ccc(O)cc2)n1 | 0.8 | -1.4 | 1 | 0.8 | 15.8
CC(C)(C)n1nnnc1C(c1cccnc1)N(Cc1ccccc1)Cc1ccco1 (stereo not drawn) | 1.4 | 72.9* | 0.3 | 0.6 | 43.9
